“And” between values parts separate entries of the source, which are not always exact repeats. Equal entries are not always repeated. About 83,000 compounds went through this panel and 20% of them were active in at least one assay; those are over-represented in the sample as a whole.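 Compound tested at a single concentration for 48 hours in 96-well plates; a percent growth value below 10 was scored as active.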 The source made the active and inactive calls.

In the assay the test system is MCF7 breast. In words: NCI-60 one-dose screen, 48 h (100 = growth as untreated, 0 = no growth, -100 = all killed). Conditions: 10 µM unless noted.
`CSc1nc(Br)nc2ncn(C3CC(Oc4ccc(C)cc4)C(COc4ccc(C)cc4)O3)c12` (stereo not given): the growth was 64.8% [100 µM] (inactive) and -36.2% [100 µM] (active). Take `CCC/C(Cl)=N/OC(=O)Nc1cccc(F)c1`: the growth was -73.4% [100 µM] (active) and -100% [100 µM] (active). On to `CC(=O)C1=C(C)N2C(=NC3=C(CCc4ccccc43)C2c2ccc(Cl)cc2)S1` (stereo not given), for which the growth was 24.9% [100 µM] (inactive) and 9.75% [100 µM] (active). The same measure for `CNC(=S)/C(=N\Nc1nc[nH]c1C(N)=O)C(N)=S`: 10.6% [100 µM] (inactive) and 4.26% [100 µM] (active). Turning to `COc1ccc2nc(N/N=C/c3ccc(C)s3)cc(C)c2c1`, the growth was -92.2% [100 µM] (active) and -100% [100 µM] (active). As for `COc1ccc2cc1Oc1ccc(cc1)C[C@@H]1c3cc(c(OC)cc3CCN1C)Oc1c(OC)c(OC)cc3c1[C@H](C2)N(C)CC3`, the growth is 35.9% [100 µM] (inactive) and -90.5% [100 µM] (active). For the compound `Cc1ccc(NC(=O)/C(=N\NC(N)=O)c2c(O)c3ccccc3[nH]c2=O)cc1`, the growth is 92.8% [100 µM] (inactive) and 85.4% [100 µM] (inactive).

Take `CCOc1cc2c(cc1O)C=C[C@@H]1[C@@H]2CC[C@]2(C)[C@@H](O)CC[C@@H]12`: the growth is -21% [100 µM] (active) and -100% [100 µM] (active). For `C=C1C(=O)OC2/C=C(\CO)CC/C=C(\CO)CC(OC(=O)C(C)C)C12` (stereo not given) the value was -82.7% [100 µM] (active) and -70% [100 µM] (active); for `Cc1ccc(/C=N/Nc2cnccn2)s1`, 14.7% [100 µM] (inactive) and 4.18% [100 µM] (active).

As to `O=C1NC(N/N=C\c2ccccc2)=N/C1=C/c1ccc(Cl)cc1`, the growth is -66.3% [100 µM] (active) and 14% [100 µM] (inactive). As to `C[C@@H]1C[C@@H]2OC(=O)[C@]3(C)[C@H]2[C@@H](OC3(C)O)[C@]2(C)C(=O)C=C[C@@H]12` (stereo not given in full), the growth is -67.1% [100 µM] (active) and -81.7% [100 µM] (active). Take `O=C1NC(N/N=C\c2ccccc2)=N/C1=C/c1ccccc1`: the growth was -46% [100 µM] (active) and -100% [100 µM] (active).

As to `CCn1c2c(c3ccccc3c1=O)C(=O)c1ccccc1-2`, the growth was 71.7% [100 µM] (inactive) and 21% [100 µM] (inactive). As for `Cc1cc2nn(C3CCCO3)nc2cc1C` (stereo not given), the growth is 79.7% [100 µM] (inactive) and 92.9% [100 µM] (inactive). For `CCCCCCCCOC(=O)C12Oc3ccc(-c4ccc5c(c4O)C(O)=C4C(=O)CC(C)C(O)C4(C(=O)OCCCCCCCC)O5)c(O)c3C(O)=C1C(=O)CC(C)C2O` (stereo not given) the value was -22.3% [100 µM] (active) and -100% [100 µM] (active). With `N#CC1(C#N)C2CCCCC23OC(=N)C1(C#N)C(c1ccco1)O3` (stereo not given), the growth is -54% [100 µM] (active). `N#Cc1n[nH]n(-c2ccccc2)c1=O`: the growth is 95% [100 µM] (inactive) and 80.4% [100 µM] (inactive). Take `NC(Cc1ccc(S(=O)(=O)O)cc1)C(=O)NC(Cc1ccc(S(=O)(=O)O)cc1)C(=O)NC(Cc1ccc(S(=O)(=O)O)cc1)C(=O)NC(Cc1ccc(S(=O)(=O)O)cc1)C(=O)O` (stereo not given): the growth was 87.7% [100 µM] (inactive) and 83.5% [100 µM] (inactive). As to `CC1=C2NCN(C)N=C2C(C#N)(C#N)C1(C#N)C#N`, the growth was -60.6% [100 µM] (active) and -73.1% [100 µM] (active).

Turning to `NC(=O)CC1OC(=O)Cc2cc3c(c(O)c21)C(=O)c1c(O)cccc1C3=O` (stereo not given), the growth was 30.4% [100 µM] (inactive). `CC(C)O/N=C/c1cc(NC(=S)OC(C)C)ccc1Cl`: the growth was -77.4% [100 µM] (active) and 3.65% [100 µM] (active).

For the compound `Cc1ccc(OCC2OC(n3cnc4nc(N)nc(Cl)c43)CC2Oc2ccc(C)cc2)cc1` (stereo not given), the growth was 45.4% [100 µM] (inactive) and -87.9% [100 µM] (active). With `CC1=CC(=O)c2ccc(C)cc2C1=O`, the growth is -70.7% [100 µM] (active) and -100% [100 µM] (active).

For the compound `CC1CC(=O)N(N(C)C)C2(C#N)C(=O)N=C(N)C12C#N` (stereo not given), the growth is -67.7% [100 µM] (active) and -64.1% [100 µM] (active).

For the origin of these results see PubChem BioAssay (NCI).
